Only some compounds are listed: those with a hit (about 3.2% of all), similar ones and a draw of the others.
ANO1 block = TMEM16A chloride channel inhibitors, primary screen, cell-based, HTS; Anoctamin-1 (Mus musculus), Q8BHY3; HEK293 TMEM16A/YFP iodide influx fluorescence, ionomycin; normalized B-score (activity score, 25-100; higher = stronger inhibition) at 10 µM; 310,000 compounds, 1.2% hits; AID 588511, 2011;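 active = ratio plate-corrected score three or more library SD toward inhibition, starting fluorescence score within five deviations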;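 note: score derived from kinetic fluorescence span divided by baseline fluorescence per well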
PHOSPHO1 block = PubChem AID 1565; Phosphoethanolamine/phosphocholine phosphatase (Homo sapiens), Q8TCT1; recombinant PHOSPHO1, absorbance phosphatase assay; inhibition, % at 13.3 µM; 290,000 compounds, 1.1% hits; in the data active = inhibition above about 60%
Target sequence (Q8TCT1 whole entry, looked up): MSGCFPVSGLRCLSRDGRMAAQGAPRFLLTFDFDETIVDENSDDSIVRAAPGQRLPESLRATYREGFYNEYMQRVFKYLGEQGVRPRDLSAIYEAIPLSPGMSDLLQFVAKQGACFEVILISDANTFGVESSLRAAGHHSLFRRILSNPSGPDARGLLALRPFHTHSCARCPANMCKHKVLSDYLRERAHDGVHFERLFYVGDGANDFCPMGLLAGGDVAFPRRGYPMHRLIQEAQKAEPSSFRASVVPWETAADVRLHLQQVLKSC
TMEM16A act = TMEM16A chloride channel activators or potentiators, primary screen, cell-based, HTS; B-score at 10 µM; 340,000 compounds, 0.3% hits; HEK293 TMEM16A/YFP-H148Q/I152L, iodide quench fluorescence; stronger effect = lower value; AID 623877, 2012; Anoctamin-1 (Mus musculus), Q8BHY3;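 active = fluorescence-ratio B-score plate-corrected deviation score at least 3 library SD below zero, with starting fluorescence score within 5 deviations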;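 note: channel opened by trigger with iodide after compound preincubation; score built on the fluorescence ratio of max minus min over baseline; more negative score means more quench and so TMEM16A activation or potentiation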
CHT inh = inhibitors of human choline transporter CHT; High affinity choline transporter 1 (Homo sapiens), Q9GZV3; CHT-expressing cells, membrane potential dye, choline response; stronger effect = lower value; B-score at 10 µM; 310,000 compounds, 0.86% hits; AID 488975, 2010;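 active = B-score over 3 SD under the library average, and starting fluorescence ratio not unusually high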;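 note: choline stimulus applied at its EC90 after an EC20 pre-addition; B-score computed on integrated fluorescence ratio after choline addition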
HDAC3 inh = HDAC3 deacetylase inhibitors, primary screen, biochemical, fluorescence, cell-free homogeneous; inhibition, % at 8.3 µM; Histone deacetylase 3 (Homo sapiens), O15379; 320,000 compounds, 0.15% hits; recombinant HDAC3, fluorogenic peptide/trypsin coupled; in the data active = inhibition above about 26%, passing the limit was not always enough
CHT allo act = CHT positive allosteric modulators, primary screen, cell-based, membrane potential dye, choline EC20; B-score at 10 µM; High affinity choline transporter 1 (Homo sapiens), Q9GZV3; 310,000 compounds, 0.49% hits; AID 488977, 2010; CHT-expressing cells; stronger effect = higher value; LV-AA mutant CHT in HEK293 cells;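 active = initial fluorescence not abnormally high and integrated response B-score, plate-corrected, over 3 SD above library mean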
CHT inh conf = CHT inhibitors, confirmation, cell-based, membrane potential dye, duplicate; shares compounds with CHT inh; CHT-expressing cells, choline membrane potential dye; LV-to-AA substituted CHT, HEK293 cells; CHT activity remaining % of control (stronger effect = lower value), % at 10 µM; 2,400 compounds, 70% hits; AID 493221, 2011;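 active = choline transporter activity left, mean of duplicates at 10 µM, below buffer-only control mean minus 3 SD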;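 note: depolarization triggered by choline at its EC90 following an EC20 pre-addition; 0% = hemicholinium-3 full block and 100% = buffer-only control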
HEK293 MPD ctr = membrane potential effects in parental HEK293, counter-screen for CHT inhibitor project, cell-based, membrane potential dye. choline response; active = decrease or increase beyond buffer ±3SD. AID 493222, 2011. shares compounds with CHT inh. 2,400 compounds, 4% hits. membrane potential ratio readout (active if shifted either direction beyond buffer ±3SD; no single direction) at 10 µM;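 note: parental cells lack the transporter so any hit is non-specific; ratio is peak minus trough fluorescence over baseline after EC90 choline challenge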
* = called active by the depositor; i = inactive; x = not tested or not shown.

SMILES	ANO1 block	PHOSPHO1 block	TMEM16A act	CHT inh	HDAC3 inh	CHT allo act	CHT inh conf	HEK293 MPD ctr
Cc1cc(C)c(C)c(S(=O)(=O)Nc2ccc(C(=O)N3CCCC3)cc2)c1C	i	36	i	i	-3	i	x	x
O=c1oc2ccccc2c(O)c1Cc1cc(Cl)c2cccnc2c1O	i	25	i	-7.3*	-1	i	69%*	i
CC1CCCCN1CCNC(=O)CN1C(=O)CSc2ccc(S(=O)(=O)N3CCCCC3)cc21 (stereo not drawn)	i	33	i	-6.7*	1	i	45%*	i
O=C(c1cccc([N+](=O)[O-])c1)c1ccccn1	i	8	i	i	-1	i	x	x
CC(=O)Nc1ccc(Nc2cc(C)c3ccccc3n2)cc1	i	45	i	-6.4*	4	i	46%*	i
CC1Cc2ccccc2N1C(=O)CSc1nnc2sc3ccccc3n12 (stereo not drawn)	i	16	i	i	1	i	x	x
Cc1ccc(S(=O)(=O)N2CCCC2)cc1S(=O)(=O)N1CCCC1	i	-3	i	i	3	i	x	x
COc1ccc(NC(=O)CCOc2ccc(C)cc2)cc1S(=O)(=O)N1CCCCC1	x	x	i	x	2	x	x	x
CCCCOC(=O)CSC1=C(C#N)C(c2ccccc2OCC)C(C#N)C(=O)N1 (stereo not drawn)	i	36	i	i	15	i	x	x
O=C(COC(=O)CNS(=O)(=O)c1cccc(F)c1)NCCc1ccccc1	x	x	i	x	x	x	x	x
CCOC(=O)c1ccc(N=Nc2c(C)[nH]n(-c3ccccc3)c2=O)cc1	i	19	i	i	0	i	x	x
CCCCN(CCCC)CCNC(=O)c1cn(CC)c2ccc(S(=O)(=O)N(C)C3CCCCC3)cc2c1=O	i	45	i	-7.1*	6	i	20%*	i
O=C(NN1C(=O)/C(=C/c2ccc(O)c([N+](=O)[O-])c2)SC1=S)c1ccccc1Cl	i	-17	i	-5.4*	14	i	i	i
CCCn1c2ccccc2c2cnn(CC(=O)NCCCN3CCCCC3)c(=O)c21	i	37	i	-9.3*	-9	i	21%*	i
O=C(CNc1cccc(S(=O)(=O)N2CCCC2)c1)Nc1ccc(F)c(F)c1	i	x	i	i	-6	i	x	x
O=[N+]([O-])c1cc(Br)cc(C=Nc2ccc3c(c2)OCO3)c1O	i	-40	i	-8*	3	i	32%*	i
COc1ccccc1C(=O)Nc1ccc(C(=O)c2ccccc2)cc1	i	-23	i	-6.5*	1	i	i	i
O=C(Nn1c(-c2ccncc2)nc2ccccc2c1=O)c1ccc(Br)cc1	i	30	i	i	1	i	x	x
N#Cc1ccc(C2=NC(C(F)(F)F)(C(F)(F)F)c3c(n(Cc4ccco4)c(=O)[nH]c3=O)N2)cc1	100*	9	i	-11*	5	i	57%*	i
COc1ccc2occ(NC(C)=O)c2c1	i	0	i	i	-3	i	x	x
CCCCOc1ccc(C(=O)NCC(=O)OC2CCOC2=O)cc1 (stereo not drawn)	i	-36	x	-5*	-4	i	i	i
Cc1ccc(NC(=O)c2ccn(C)n2)c(Br)c1	i	3	i	i	-10	i	x	x
Cc1cccc2sc(N(CCCN(C)C)C(=O)c3ccc(Cl)s3)nc12	i	6	i	-6.8*	x	i	27%*	i
O=C(NNC(=S)Nc1cccc(C(F)(F)F)c1)c1ccccc1Cl	25*	54	i	-5.8*	7	i	i	i
CC(C)CNS(=O)(=O)c1ccc(CCC(=O)N2CCN(Cc3ccc4c(c3)OCO4)CC2)cc1	100*	-8	i	-5.6*	-10	i	62%*	i
SMILES	ANO1 block	PHOSPHO1 block	TMEM16A act	CHT inh	HDAC3 inh	CHT allo act	CHT inh conf	HEK293 MPD ctr
COc1cccc(CNc2ccc(N3CCCCC3)cc2)c1OC	i	-3	i	-15*	12	i	12%*	i
O=C(NCc1ccc(F)cc1)c1cccc(NC2=NC3CS(=O)(=O)CC3S2)c1 (stereo not drawn)	i	39	i	i	x	i	x	x
CCOC(=O)C1(N(CC)CC)Sc2cc(C)ccc2NC1=O (stereo not drawn)	i	41	i	i	14	i	x	x
COc1ccc(C2=NN(c3ccc(C(=O)O)cc3)C(c3ccc(OC)c(OC)c3)C2)cc1 (stereo not drawn)	i	8	i	-5.3*	-233	i	62%*	i
CC(OC(=O)c1c[nH]c2ccccc12)C(=O)N1CCCC1 (stereo not drawn)	x	x	x	x	-8	x	x	x
O=C1SC(SCc2ccccc2)=N/C1=C\c1ccco1	i	2	i	i	1	i	x	x
Cc1ccc(C(=O)N/C(=C\c2cccs2)C(=O)NC2CCCCC2)cc1	i	36	i	-5.1*	2	i	22%*	i
COCCNC(=O)c1cc(-c2ccccc2OC)on1	i	0	i	-7.4*	3	i	i	i
Cc1ccccc1N1CC(C(=O)Nc2nnc(SCc3cccnc3)s2)CC1=O (stereo not drawn)	i	14	i	i	-2	i	x	x
CCCc1cc(=O)[nH]c(SCC(=O)Nc2cc(S(=O)(=O)N3CCOCC3)ccc2N(CC)CC)n1	x	x	i	x	5	x	x	x
NC(=O)CCCn1c(C(=O)c2cc(Cl)c(N)c(Cl)c2)c2ccc([N+](=O)[O-])cc2[n+]1[O-]	i	x	i	-8.8*	6	i	17%*	i
CCOC(=O)C1(Cc2ccccc2C)CCCN(C(=O)c2cc(C3CC3)[nH]n2)C1 (stereo not drawn)	i	46	i	-6.3*	2	i	i	i
